From PubChem BioAssay
Sampled rows, rich in hits. Any-hit rate of the full collection: about 19%.
DT40 TDP1 no CPT: qHTS for Inhibitors of human tyrosyl-DNA phosphodiesterase 1 (TDP1): qHTS in cells in absence of CPT; DT40 Tdp1-/- hTDP1 cells, no CPT, ATP luminescence, 48 h; Potency, µM (titrated, usually from 46.2 µM), inactives show at the top dose activity change, negative = growth inhibition, usual class: inhibitors; actives 15% (n = 420,000); note: nearly all actives have a fitted effect of over 55% in size
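DT40 Tdp1-/-;hTDP1 cells, no CPT (DMSO vehicle only), 400 cells/well; compounds pin-transferred; ≥48 hr, 37 °C; CellTiter-Glo 30 min RT dark, luminescence read.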
DT40 TDP1 CPT: growth inhibition of DT40 Tdp1-/-;hTDP1 cells with camptothecin (screen for TDP1 inhibitors); chicken DT40 Tdp1-/-;hTDP1 cells + 20 nM CPT, ATP luminescence, 48 h; Potency, µM (titrated, usually from 46.2 µM), for inactives: at the top dose activity change, negative = growth inhibition, actives largely listed as inhibitors; actives 12% (n = 420,000); note: nearly all actives have a fitted effect of over 55% in size
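Cell growth measured by CellTiter-Glo luminescence after a minimum 48 h, 37 C compound exposure with 20 nM CPT in Tdp1-knockout DT40 cells stably expressing hTDP1, seeded 400/well; qHTS titration format.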
RORgamma inh: inhibitors of mouse ROR gamma transcriptional activity | Drosophila S2 Gal4-RORgamma UAS-luciferase reporter, 20 h | Potency, µM (top dose mostly 53.6 µM), for the others: at the highest dose activity change, negative = inhibition, usual class: inhibitors | actives 5.4% (n = 310,000); note: nearly all actives have a fitted effect of over 60% in size
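Schneider cells (Drosophila), stable Gal4 DBD–ROR gamma + UAS-luc; 1 hr cmpd preincubation; Cu2+ induction 700 uM final; 20 hr ambient; luminescence.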
TDP1 block: blocks human tyrosyl-DNA phosphodiesterase 1; Potency, µM (titrated, usually from 130 µM), for the others: top-dose activity change, negative = inhibition, actives largely listed as inhibitors; recombinant TDP1, AlphaScreen DNA substrate cleavage; actives 0.28% (n = 350,000); note: nearly all actives have a fitted effect of over 40% in size
Target sequence (Q9NUW8 whole entry, looked up): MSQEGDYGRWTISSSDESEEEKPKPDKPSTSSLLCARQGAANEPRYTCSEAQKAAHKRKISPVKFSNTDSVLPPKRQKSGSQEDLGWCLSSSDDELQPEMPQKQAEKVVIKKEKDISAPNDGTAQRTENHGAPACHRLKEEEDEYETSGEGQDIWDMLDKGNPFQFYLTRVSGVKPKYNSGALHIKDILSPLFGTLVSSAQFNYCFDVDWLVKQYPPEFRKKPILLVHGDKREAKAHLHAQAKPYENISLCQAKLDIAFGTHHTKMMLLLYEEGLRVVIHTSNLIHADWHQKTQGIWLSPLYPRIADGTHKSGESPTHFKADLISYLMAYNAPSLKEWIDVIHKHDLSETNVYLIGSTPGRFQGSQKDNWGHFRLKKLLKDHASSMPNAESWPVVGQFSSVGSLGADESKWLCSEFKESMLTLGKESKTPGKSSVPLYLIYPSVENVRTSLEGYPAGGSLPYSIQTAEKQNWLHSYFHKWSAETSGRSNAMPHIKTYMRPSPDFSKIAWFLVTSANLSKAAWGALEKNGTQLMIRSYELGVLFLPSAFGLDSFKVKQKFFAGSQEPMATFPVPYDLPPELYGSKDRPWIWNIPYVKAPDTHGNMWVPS
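Tdp1 1 nM final; 15 min RT w/ cpd; substrate 15 nM, 5 min; beads 10 ug/ml, 10 min; AlphaScreen read. Neg ctrl: no enzyme.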
Gal4-VP16 FLuc: inhibits Gal4-VP16 luciferase reporter, ROR gamma counter-screen; Drosophila S2 Gal4-VP16 UAS-luciferase, luminescence, 20 h; Potency, µM (highest dose often 53.6 µM), without a hit: at the highest dose activity, negative = inhibition, actives largely listed as inhibitors; actives 3.5% (n = 310,000);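 note: Gal4-VP16 expression switched on by copper sulfate through the metallothionein promoter; nearly all actives have a fitted effect of over 50% in size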
An asterisk follows results filed as active; ? = inconclusive; . = no result shown; ! = not confirmed by another sample; [ ] = remark or other dose. Calls come from the whole dose curve; as a rule, active = well fitted curve in the direction sought with a large enough effect; inconclusive = small, poorly fitted or top-dose-only effect, or another doubt; inactive = no such curve, though single readings can be large; an effect the other way counts as inactive or inconclusive. % is set by controls: 0 for no effect and ±100 for the full control effect; potency is the fitted concentration of half-maximal effect.

SMILES | DT40 TDP1 no CPT | DT40 TDP1 CPT | RORgamma inh | TDP1 block | Gal4-VP16 FLuc
CC(=O)n1nnc2ccccc21 | . | . | -12% | 6% | -1%
Nc1nonc1-n1nnc(C(=O)N/N=C/c2ccccc2Cl)c1-c1ccccc1 | -11% | -1% | 8% | . | 3%
Cc1[nH]nc2c1C(c1ccc(-c3ccc(Cl)cc3)o1)C(C#N)=C(N)O2 (configuration not stated) | ? | 13µM* | ? | 5% | ?
Cc1cc(C)nc(Nc2nc3ccccc3[nH]2)n1 | -15% | 1% | 11% | 5% | -7%
COc1ccc(OC)c(-c2csc(NC(=O)CSCC(=O)Nc3cc(C)on3)n2)c1 | -20% | -2% | . | 2% | .
O=C(NCc1ccccc1)c1onc(CSc2ccc(Cl)cc2)c1C(=O)NCc1ccccc1 | ? | ? | 37% | 1% | -2%
Cc1ccc(NC(=O)Cn2c(C)cc(C)c(C#N)c2=O)c(Cl)c1 | -1% | -13% | 13% | -4% | -4%
Cc1nc2nc(-c3ccc(Cl)cc3)[nH]n2c(=O)c1Cc1ccccc1 | -28% | 4% | 26% | 3% | -10%[0.365 µM]
CCOc1ccccc1NC(=O)C(C)Sc1cc(-c2ccccc2)nc(C)n1 (configuration not stated) | 16µM* | 15µM* | . | -1% | .
CC1(C)OC(C)(C)/C(=C/Nc2ccccc2)C1=O | -10% | 3% | -10% | 3% | -14%
CCc1cccc(C)c1NC(=O)C(CC)Sc1nncn2c1cc1occc12 (configuration not stated) | 21µM* | 21µM* | . | -5% | .
Oc1cccc(C(Nc2ccccn2)c2ccc3cccnc3c2O)c1Cl (configuration not stated) | 3.3µM* | 0.65µM* | . | 12% | .
CCOC(=O)c1cccc(N2C(N)=NC(N)=NC2(C)C)c1 | 4.1µM* | -23% | -29% | 5% | 2%
Cc1ccc(NC(=O)Cc2ccc(-n3c(C)nc4cccnc43)cc2)cc1C | 18µM* | 12µM* | . | 6% | .
Cc1ccc(-c2nnc(-c3cccc4ccccc34)o2)cc1 | 21µM* | 16µM* | . | . | .
CCC(=O)NC(=S)Nc1ccc(NC(=O)c2cc3ccccc3o2)c(OC)c1 | ? | ? | 4.5µM* | -4% | ?
COc1cccc(-c2ccc3c(N)c(C(=O)c4ccc(Cl)cc4)sc3n2)c1 | 7.3µM* | 8.2µM* | . | . | .
CC(C)CC1CC(C)(c2csc(NNC(=O)c3ccccc3)n2)OC1=O (configuration not stated) | ? | ? | 10µM* | 2% | -26%
COc1cc(CC(=O)OCC(=O)Nc2ncc(Cl)cc2Cl)cc(OC)c1OC | -26% | -3% | 2% | -3% | -6%
CCN1C(=O)[C@@H]2[C@@H](c3ccc(-c4ccc(OC)cc4)cc3)N3CCCC[C@@]3(C(=O)OC)[C@@H]2C1=O | 16µM* | 26µM* | . | -1% | .
Cc1c(CCC(=O)NCCCn2ccnc2)c(=O)oc2cc3oc4c(c3cc12)CCCC4 | 10µM* | 9.2µM* | 1.3µM* | . | 16µM*
Cc1ccc2nc(N(CCCN(C)C)C(=O)c3ccco3)sc2c1 | ? | ? | 9% | 5% | 1%
COc1ccc(C(=O)NCCn2cc(SCC(=O)Nc3ccc4c(c3)OCCO4)c3ccccc32)cc1OC | 21µM* | 15µM* | . | 11% | .
COc1ccc(Cl)cc1NC(=O)c1sc2nc(-c3ccc(OC)c(OC)c3)ccc2c1N | ? | ? | . | -2% | .
COC(=O)c1c(-c2ccc(Cl)cc2)noc1N1CCN(c2ccccc2F)CC1 | 7% | -1% | . | -3% | .
SMILES | DT40 TDP1 no CPT | DT40 TDP1 CPT | RORgamma inh | TDP1 block | Gal4-VP16 FLuc
COc1cc2ccccc2cc1C(=O)Nc1ccc(Cc2ccncc2)cc1 | 26µM* | 18µM* | 26% | 12% | 2%
CN(C)c1ccc(/C=N/NC(=O)C[n+]2ccccc2)cc1 | -9% | 12% | . | . | .
CC(=O)c1ccc2c(c1)OCCOCCOc1ccccc1OCCOCCO2 | 23µM* | 18µM* | 13% | 6% | -19%
Cc1ccc(NC(=S)N2CCN(Cc3ccccc3)CC2)cc1 | -4% | -12% | 7.9µM* | 4% | -1%
O=C(CSCc1ccc(Cl)cc1)Nc1ccc(S(=O)(=O)N2CCCCCC2)cc1 | ? | ? | 20% | 3% | -17%
CCOC(=O)C1CCCN(C(=O)c2cc(-c3ccc(F)cc3)nc3ccccc23)C1 (configuration not stated) | 15µM* | ? | 22% | 5% | 10%
CCN(C(=O)CSc1nc(C)nc2sc(C)c(C)c12)C1CCS(=O)(=O)C1 (configuration not stated) | -9% | 4% | . | -1% | .
Cc1ccc(C(C)C)c(OCC(=O)Nc2sc3c(c2C#N)CC(C)(C)NC3(C)C)c1 | 21µM* | ? | ? | 5% | ?
CC1COc2c(N3CCN(C)CC3)c(F)cc3c(=O)c(C(=O)O)cn1c23 (configuration not stated) | 13µM*! | 21µM*! | 3% | 10%[56.1 µM] | 7%
COc1cc2ncnc(NCc3ccccc3Cl)c2cc1OC | 13µM* | 21µM* | 25% | 5% | -2%[10 µM]
CCN(CC)CCCN(C(=O)c1ccccc1F)c1nc(-c2ccc(OC)cc2)cs1 | ? | ? | -2% | . | -4%
CCCCn1cc2c(c1-c1ccccc1Br)c(=O)n(C)c(=O)n2C | 16µM* | 23µM* | . | 7% | .
Cc1ccc2c(c1)C(=O)C(=O)N2Cc1ccccc1 | 1µM* | 1.2µM* | . | 6% | .
O=C1Cc2cc(S(=O)(=O)N3CCN(c4ccccc4)CC3)ccc2N1 | -3% | -11% | -7% | 2% | 4%
Cc1ccccc1-c1nc(C(=O)NCC2CCCO2)cc2c1[nH]c1ccccc12 (configuration not stated) | 18µM* | 12µM* | ? | . | -3%
COc1ccc(CONc2ncnc3nonc23)cc1[N+](=O)[O-] | -16% | ? | 32% | 1% | 2%
COc1cc(/C=C(\C#N)c2ccccn2)ccc1OCc1ccccc1Cl | ? | 15µM* | ? | . | -5%
CCOC(=O)c1sc(NC(=S)NC(=O)C23CC4CC(CC(C4)C2)C3)cc1C | ? | -1% | 6.3µM* | 1% | 10µM*
CC(=O)c1ccc(Oc2cc(C)nc(N3CCOCC3)n2)cc1 | -8% | -7% | ? | 6% | 1%
COC(=O)c1ccc(N=NN2CCOCC2)cc1 | -2% | 6% | 16% | 0% | 11%
COc1cccc(-c2nc3nc(C)cc(C)n3c2NCc2ccccc2)c1 | 12µM* | ? | . | . | .
CCCCC[C@H](O)C=C[C@H]1[C@H](O)CC(=O)[C@H]1CCCCCCC(=O)O | ? | ? | 7% | 11% | ?
